Among the data in PubChem BioAssay AID686979 (National Center for Advancing Translational Sciences (NCATS), 2013) are Potency values, retold here.

Structures are written as SMILES. Values joined by “and” are separate entries in the source; they are usually repeats but may differ in a detail not shown here. Equal values may be shown once. About 50,000 (12%) of roughly 420,000 compounds were called active. Entries that show only a call come without a potency. About 26% were inconclusive and are not listed. This is one part of a sample in which actives are shown more often than they occur. Calls come from the whole dose curve; as a rule, active = well fitted inhibition curve with a large enough effect; inconclusive = small, poorly fitted or top-dose-only effect; inactive = flat fitted curve, though single readings scatter. Where a SMILES comes first, the peptide text is derived from it. [ ]: non-standard residue; d: D form. ξ: configuration not given here. Ac5c = NC1(C(=O)O)CCCC1; ξS = NC(CO)C(=O)O
Potency is the fitted concentration of half-maximal effect.

The test in a line: qHTS for Inhibitors of human tyrosyl-DNA phosphodiesterase 1 (TDP1): qHTS in cells in presence of CPT. Note: nearly all actives have a fitted effect of over 55% in size. Conditions: chicken DT40 Tdp1-/-;hTDP1 cells + 20 nM CPT, ATP luminescence, 48 h; series mostly up to 46.2 µM. An outline of the steps: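 Chicken DT40 Tdp1-/- cells stably complemented with human TDP1 were seeded at 400 cells/well in medium containing 20 nM camptothecin, exposed to pin-transferred compounds, and grown at 37 °C for at least 48 hr. Viability was read as ATP luminescence.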
`Cc1ccc(CNC(=O)CSc2nnc3c(n2)[nH]c2ccc(F)cc23)cc1`: the Potency entry was “inactive”.

Regarding `Cc1[nH]c2ccccc2c1C(=O)CN1CC(C)CC(C)C1` (stereo not drawn), the Potency was 11.6 µM (active).

Take `COc1ccc(-c2ccc(Nc3ccc(S(=O)(=O)N4CCCC4)cc3)nn2)cc1OC`: the Potency was 16.4 µM (active).

In the case of `COc1ccc(N(C)S(=O)(=O)c2cccc3nsnc23)cc1`, the Potency result was “inactive”.

With `CN(C)c1cccc(C(=O)N2CCC(n3nccc3NC(=O)C3CCOC3)CC2)c1` (stereo not drawn), the Potency entry is “inactive”.

`CCC1NC(=O)c2cccnc2-n2c1nc1ccc(C)cc1c2=O` (stereo not drawn): the Potency result is “inactive”.

For the molecule `CCn1c(SCC(=O)N/N=C/C=C/c2ccccc2[N+](=O)[O-])nnc1-c1ccccc1`, the Potency entry is “inactive”.

As to `COCCCN1C(=O)C(CC(=O)NCc2cccs2)CC(C(=O)N2CCOCC2)=C1C` (stereo not drawn), the Potency entry was “inactive”.

For the molecule `C=CCNc1cnn(-c2ccc(C)cc2)c(=O)c1Cl`, the Potency result is “inactive”.

For `O=C(Nc1nnc(C2CC2)s1)C1=NN(C2CCS(=O)(=O)C2)C(=O)CC1` (stereo not drawn), the Potency entry was “inactive”.

In the case of `CCOC(=O)[C@H]1[C@H]2COc3ccc(Br)cc3[C@@H]2N2C(=O)CN(C)C(=O)[C@@]12C`, the Potency entry was “inactive”.

As to `O=C(O)CCC(=O)NCc1ccc(C(=O)O)cc1`, the Potency entry is “inactive”.

For the molecule `CC(=O)OC1CCC2(O)CC1(C)CCC1C2CC1(C)C` (stereo not drawn), the Potency entry is “inactive”.

For the molecule `COc1ccc(C(=O)N2CCC3(CCCN(C(c4ccccc4)c4ccccc4)C3)CC2)cc1`, the Potency result was “inactive”.

As to `CC1(C(=O)NS(=O)(=O)c2cccc(F)c2)CCN1C(=O)Cc1ccc(Cl)cc1Cl` (stereo not drawn), the Potency result was “inactive”.

`Cc1ccc(Nc2c(-c3ccc(C)s3)nc3ccccn23)cc1`: the Potency was 16.4 µM (active) and 20 µM (active).

Regarding `Cn1c(NCc2cccnc2)nc2cc(-c3ccc(F)cc3)sc2c1=O`, the Potency result was “inactive”.

For `COc1nc(-c2ccc(Cl)cc2)ccc1-c1noc(-c2cccs2)n1`, the Potency result is “inactive”.

As for `CC(=O)Nc1ccc(NC(=O)COC(=O)C2CCC(C(C)(C)C)CC2)cc1` (stereo not drawn), the Potency result was “inactive”.

Take `Cc1ccc(NC(=O)Cn2c(C)csc2=O)cc1`: the Potency result is “inactive”.

For `COc1ccc(CNc2nc(NCc3ccc(OC)cc3)c3ncn(C4CCCC4)c3n2)cc1`, the Potency was 3.26 µM (active).

Turning to `O=C(CO/N=C/c1ccccc1O)NNC(=O)c1ccccc1Cl`, the Potency was 0.461 µM (active).

On to `CC(=O)Nc1cccc(C(=O)OCC(=O)NCc2cc(C)c(O)c(C)c2)c1`, for which the Potency entry is “inactive”.

As for `CC1CCN(C(=O)CCNC(=O)c2ccccc2)CC1`, the Potency result is “inactive”.

As to `COc1ccccc1-n1nnnc1S(=O)(=O)Cc1ccc(Cl)cc1`, the Potency was 5.8 µM (active).

Regarding `CN(c1ccccc1)c1nc(N)c([N+](=O)[O-])c(NCc2ccco2)n1`, the Potency result was “inactive”.

As to `CC(=O)c1ccc(Cc2ncc(C(F)(F)F)cc2Cl)s1`, the Potency entry was “inactive”.

Take `C/C(=N\NC(=O)NC1CCCCC1)c1ccc(OC(F)F)cc1OC(F)F`: the Potency is 23.1 µM (active).

On to `CCCCN(CC(=O)NC(C)(C)C)C(=O)C(=O)Nc1ccc2c(c1)OCCO2`, for which the Potency result is “inactive”.

In the case of `CCOc1cccc2cc(-c3cn4c(n3)sc3cc(C)ccc34)c(=O)oc12`, the Potency result is “inactive”.

For the molecule `Cc1ccc(C(=O)NNC(=O)C(C)Oc2ccc3ccccc3c2)o1` (stereo not drawn), the Potency entry was “inactive”.

On to `O=C(NCCCN1CCOCC1)c1ccccc1NS(=O)(=O)c1ccc(F)cc1`, for which the Potency entry was “inactive”.

In the case of `Cc1cc(OCC(=O)N2CCN(c3ncccn3)CC2)ccc1Cl`, the Potency entry was “inactive”.

For the molecule `O=C(Nc1ccccn1)C1CCN(S(=O)(=O)c2ccccc2)CC1`, the Potency entry is “inactive”.

For the molecule `Cc1ccc(C(=O)Nc2ccc(C(=O)O)cc2)cc1S(=O)(=O)Nc1ccccc1`, the Potency result is “inactive”.

On to `CCOc1ccc(OCC)c(Nc2nc3ccccc3n3nnnc23)c1`, for which the Potency entry was “inactive”.

For `CCN(Cc1ccncc1)C(=O)CCc1ccccc1`, the Potency result is “inactive”.

For `O=C(N/C(=C\c1ccc([N+](=O)[O-])cc1)C(=O)N1CCCCC1)c1ccco1`, the Potency entry was “inactive”.

For the molecule `CCn1cc(C(=O)N[C@@H](C)C(=O)NCCO)c(=O)c2cc3c(cc21)OCO3`, the Potency result is “inactive”.

Consider `CC(=O)N1CCCc2cc(S(=O)(=O)N3CCCC(C(=O)N4CCN(c5cccc(Cl)c5)CC4)C3)ccc21` (stereo not drawn), for which the Potency is 2.31 µM (active) and 8.2 µM (active).

On to `CCOC(=O)C(CO)NC(=O)C1(NC(C)=O)CCCC1` (stereo not drawn) (Ac-[Ac5c]-[ξS]-OEt), for which the Potency result is “inactive”.

For `CCOC(=O)c1ccc(NC(=S)N2CCCC2)cc1`, the Potency entry was “inactive”.

For `COc1ccccc1N1CCN(Cc2cc(OC)c3c(c2)OCO3)CC1`, the Potency result is “inactive”.

For the molecule `COc1cc(OC)c(C(=O)NNC(=O)c2ccc(NS(=O)(=O)c3cccs3)cc2)cc1OC`, the Potency entry is “inactive”.

Consider `N#C/C(=C/c1ccc(Cl)cc1)NC(=O)c1ccccc1`, for which the Potency result is “inactive”.

With `NC(=O)C1CCN(C(=O)c2cc(S(=O)(=O)N3CCN(c4ccccc4)CC3)ccc2Cl)CC1`, the Potency was 10.3 µM (active).

Consider `C/C=C/c1ccc(OCC(=O)OCC(=O)Nc2c(C)nn(-c3ccccc3)c2C)c(OC)c1`, for which the Potency entry was “inactive”.

Consider `CCOC(=O)c1ccc(NC(=O)CCS(=O)(=O)c2ccc3c(c2)oc(=O)n3C)cc1`, for which the Potency result is “inactive”.

On to `COc1ccc(CNC(=O)CCN2C(=O)c3ccccc3C2=O)cc1`, for which the Potency entry was “inactive”.

Consider `O=C(COC(=O)c1cccnc1Cl)NC(=O)NC1CCCCC1`, for which the Potency entry is “inactive”.

Take `COc1cc2c(cc1OC)C(/C=C/c1ccco1)=NCC2`: the Potency is 23.1 µM (active).

For `Clc1ccc(-c2ncc3ccccn23)c(Cl)c1`, the Potency result is “inactive”.

In the case of `CN(C)c1ccc(NC(=O)CSc2n[nH]c(-c3ccco3)n2)cc1`, the Potency result is “inactive”.

Take `CC(C)(C)C(=O)NC(NC(=S)Nc1ccc(S(N)(=O)=O)cc1)C(Cl)(Cl)Cl` (stereo not drawn): the Potency result is “inactive”.

As for `c1ccc(C[C@H]2CNCCN2CCC23CC4CC(CC(C4)C2)C3)cc1`, the Potency was 10.3 µM (active).

With `Cc1ccc(CSc2oc(-c3cccs3)nc2S(=O)(=O)c2ccc(C)cc2)cc1`, the Potency was 13 µM (active).

With `O=C(CN1CCCCCC1)Nc1c(Cl)cc(Cl)cc1Cl`, the Potency result was “inactive”.

In the case of `O=C(Nc1ccn(Cc2ccccc2)n1)c1cccc(F)c1`, the Potency result is “inactive”.

`CC(C)[C@H](NC(=O)c1ccccc1F)C(=O)Nc1cccc(S(=O)(=O)N2CCOCC2)c1`: the Potency result was “inactive”.

For the molecule `CCOc1ccc(C(CC(=O)O)NC(=O)COc2ccccc2)cc1` (stereo not drawn), the Potency entry was “inactive”.

Take `CCN1C[C@@H]2[C@@H]3C(=O)N(Cc4ccccc4)C(=O)[C@@H]3[C@](C)(C1=O)N2C(=O)c1ccc(C(C)(C)C)cc1`: the Potency result was “inactive”.

In the case of `O=C(COC(=O)c1ccccn1)Nc1cccc2ccccc12`, the Potency entry was “inactive”.

Turning to `Cc1cc(C(C)(C)C)cc(C)c1N`, the Potency entry was “inactive”.
